In PubChem BioAssay AID1239 (SRMLSC, 2008):
Screen size: about 190,000 compounds; about 3,100 (1.6%) were called active. No stated cut-off is given here; in the data, active means fold change above about 3.3; inconclusive means no clear call, values can overlap the other calls; inactive means below that. What follows is part of a selection rich in actives, with near analogues and random picks from the rest.

Assay: activators of NF-kB expression in neurons, primary screen, cell-based, HTS (AID 1239)
Settings: human neuronal cells, NF-kB reporter expression; at 12.5 µM; active compounds read high

Row | SMILES | fold change
1 | Cc1cc(NS(=O)(=O)c2ccc(NC(=O)c3cccc(OC(F)F)c3)cc2)nc(C)n1 | 1.45 (inactive)
2 | Cc1ccc(NC(=O)c2csc3c2CCCC3)cc1 | 1.12 (inactive)
3 | O=C(Nc1ccc(Cl)cn1)Nc1cccs1 | 1.65 (inactive)
4 | CN(C)c1ccnc2sc(C(=O)c3ccccc3)c(N)c12 | 3.79 (active)
5 | Cn1c(-c2ccco2)nc2cc3ccccc3cc21 | 6.6 (active)
6 | CC1CCN(CC(=O)c2c[nH]c3ccccc23)CC1 | 0.78 (inactive)
7 | Cc1ccc(N2CCN(C3=NC(=O)/C(=C\c4cccs4)S3)CC2)cc1 | 1.27 (inactive)
8 | C/C(=N\N)c1c(-c2ccccc2)c2cc(Br)ccc2[nH]c1=O | 0.98 (inactive)
9 | CCOC(=O)CSc1nc(C)cc2c1C(=O)OC2 | 1.43 (inactive)
10 | CC(C)Cn1c(N)c(C(=O)COC(=O)CN2C(=O)C3CC=CCC3C2=O)c(=O)n(C)c1=O (stereo not drawn) | 0.78 (inactive)
11 | CCOC(=O)c1c(N)nn(C(=O)c2ccccc2)c1-c1ccccc1 | 1.07 (inactive)
12 | Cn1c(=O)n(C)c2cc(C(=O)Nc3ccc4c(c3)OCO4)ccc21 | 1.54 (inactive)
13 | O=C(CSc1nnc2ccccn12)c1ccccc1 | 1.88 (inactive)
14 | CCN1C(=O)/C(=c2\s/c(=C3\Sc4ccccc4N3C)c(=O)n2C)N(C)C1=S | 1.16 (inactive)
15 | CCCCCCOc1ccc(OC(=O)c2cccnc2)cc1 | 5.55 (active)
16 | N#C/C(=C\c1ccc(-c2cccc([N+](=O)[O-])c2)o1)C(=O)NCCN1CCOCC1 | 1.14 (inactive)
17 | S=C(Nc1cccc(Cl)c1)Nc1ccc2cn[nH]c2c1 | 1.36 (inactive)
18 | COc1ccc(N(C)S(=O)(=O)c2cccc3nsnc23)cc1 | 1.25 (inactive)
19 | O=C(NCc1ccccc1)[C@H]1C[C@@H]1[C@H](NP(=O)(c1ccccc1)c1ccccc1)c1ccccc1 | 0.77 (inactive)
20 | CSc1nc(N(C)NC(=O)c2cccc(C)c2)c2ccccc2n1 | 3.68 (active)
21 | C=CCn1nc(-c2ccccc2)c2c(C)onc2c1=O | 1.1 (inactive)
22 | O=C(Nc1cccnc1)c1ccc2c(c1)OCO2 | 1.47 (inactive)
23 | O=C(N/N=C/c1ccc2c(c1)OCO2)C(=O)N1CCCC1 | 1.4 (inactive)
24 | O=C(c1cc(-c2ccccc2O)on1)N1CCCC1 | 2.02 (inactive)
25 | CC1CC(C)CN(S(=O)(=O)c2ccc(C(=O)NN3CCOCC3)cc2)C1 (stereo not drawn) | 1.27 (inactive)
26 | O=C(Cc1nn[nH]n1)NCCC1=CCCCC1 | 1.18 (inactive)

Row | SMILES | fold change
27 | COc1ccc(CCNC(=O)CC2SC(=Nc3cc(C)cc(C)c3)NC2=O)cc1OC (stereo not drawn) | 0.95 (inactive)
28 | Fc1ccccc1/C=C1\CCCC2=C1Nc1ncnn1C2c1ccccc1F (stereo not drawn) | 4.05 (active)
29 | Cc1csc(=Nc2ccccc2)n1CCO | 1.05 (inactive)
30 | N/C(=N\OC(=O)N1c2ccccc2Sc2ccccc21)c1ccc(Br)cc1 | 1.29 (inactive)
31 | CCCCSc1nc2ccccc2[nH]1 | 2.06 (inactive)
32 | Cc1cc(C)c(OCCN2CC(C)OC(C)C2)c(Br)c1 (stereo not drawn) | 1.58 (inactive)
33 | O=C1/C(=C/c2cccs2)CCC1C1CCCC1 (stereo not drawn) | 5.68 (active)
34 | Cc1ccc(Cc2nc(-c3cccc(C)c3)no2)cc1 | 1.99 (inactive)
35 | CCSc1ccccc1C(=O)Nc1ccc2c(c1)OCO2 | 1.88 (inactive)
36 | N/C(=N\OC(=O)CCc1ccccc1)c1cccnc1 | 1.31 (inactive)
37 | COc1cc(CNCCN(C)C)ccc1OCc1c(F)cccc1Cl | 1.11 (inactive)
38 | CCOC(=O)CSC1=N/C(=C/c2ccc(-n3cncn3)cc2)C(=O)N1C(C)=O | 4.34 (active)
39 | CC(=O)c1sc(N/N=C\c2ccc(C)cc2)nc1C | 2.4 (inactive)
40 | Cc1cc(C)nc(NNC2=CC(=O)CC(C)(C)C2)n1 | 1.06 (inactive)
41 | COn1c(-c2ccc(Cl)cc2Cl)nc2ncccc21 | 1.29 (inactive)
42 | Cc1ccccc1OCCC(=O)Nc1c(C)n(C)n(-c2ccccc2)c1=O | 0.99 (inactive)
43 | CCOc1ccc(Nc2nc(Cl)nc(N3CCN(c4ccc(OC)cc4)CC3)n2)cc1 | 0.61 (inactive)
44 | Cc1ccc(NC(=S)NC(=O)c2ccc(-c3ccccc3)cc2)c(C)c1 | 1.18 (inactive)
45 | COc1ccc2nc(SCc3ccccc3)nc(C)c2c1 | 9.79 (active)
46 | N=C(N)SCc1cccc2ccccc12 | 0.88 (inactive)
47 | O=C(COc1ccc(Cl)cc1)NCc1nnc(SCC(=O)NCC2CCCO2)o1 (stereo not drawn) | 1.01 (inactive)
48 | COc1ccc(C(=O)Nc2ccc3c(c2)OCO3)cc1OC | 2.06 (inactive)
49 | N#C/C=C\Oc1ccc(Cl)cc1N | 3.39 (active)
50 | Cc1cccc(CSc2nnc(NC(=O)CSc3nnc(C)s3)s2)c1 | 1.18 (inactive)
51 | COc1ccc(NC(=O)c2ccc(OC)cc2)cc1 | 4.29 (active)
52 | COc1ccc(/C=N/NC(=O)Cn2cc(C(F)(F)F)ccc2=O)cc1 | 1.07 (inactive)

Row | SMILES | fold change
53 | CC1CN(CCOc2ccccc2[N+](=O)[O-])CC(C)O1 (stereo not drawn) | 1.22 (inactive)
54 | C/C(=N\Nc1nc2ccccc2[nH]1)c1cccs1 | 5.42 (active)
55 | O=C(NCCC1=CCCCC1)c1ccc(Cl)c([N+](=O)[O-])c1 | 1.68 (inactive)
56 | CCc1ccc(NC(=O)Cn2nc(C)c([N+](=O)[O-])c2C)cc1 | 1.28 (inactive)
57 | COc1ccc2oc(-c3cccc(NC(=O)CSc4ccc(Cl)cc4)c3)nc2c1 | 5.09 (active)
58 | O=C1CN(C(=O)CN2C(=O)NC3(CCCCC3)C2=O)c2ccccc2N1 | 1.43 (inactive)
59 | O=C(O)C1C2CC2CN1C(=O)c1ccc(Cl)cc1Cl (stereo not drawn) | 0.99 (inactive)
60 | CC(C)(C)C1CCC(C(=O)Nc2cccnc2)CC1 (stereo not drawn) | 0.97 (inactive)
61 | O=c1[nH]c2cccnc2n(CCNc2ncc(C(F)(F)F)cc2Cl)c1=O | 1.12 (inactive)
62 | COc1ccc(C(=O)Nc2ccc(F)cc2F)cc1 | 3.39 (active)
63 | O=c1[nH]c(CN2CCOCC2)nc2cc(Cl)ccc12 | 1.04 (inactive)
64 | CC(=O)c1ccc(N2CCN(CC(=O)Nc3ccccc3N3CCOCC3)CC2)cc1 | 1 (inactive)
65 | COC(=O)c1sc2[nH]c(=S)n(N)c(=O)c2c1C | 1.19 (inactive)
66 | Nc1nc(NCCCN2CCOCC2)nc(Nc2ccccc2)c1[N+](=O)[O-] | 0.82 (inactive)
67 | Cc1nc2ccccc2c(C)c1C(=O)c1ccc(F)cc1 | 0.8 (inactive)
68 | Cc1nn(C)c(C)c1Sc1ccccc1N | 0.93 (inactive)
69 | COc1ccccc1NC(=S)N1CCC(NC(=O)C23CC4CC(CC(C4)C2)C3)CC1 | 0.97 (inactive)
70 | COc1ccc(CN2CCCC(CNC(=O)c3ccc(F)cc3)C2)cc1OC (stereo not drawn) | 1.13 (inactive)
71 | c1ccc(C2=Nc3cccc4cccc(c34)N2)cc1 | 1.21 (inactive)
72 | COc1cc(C(=O)NCc2ccc(-n3cccc3)cc2)cc(OC)c1OC | 1.25 (inactive)
73 | O=C1c2ccccc2C(=O)N1CCC(O)C[N+](=O)[O-] (stereo not drawn) | 0.98 (inactive)
74 | CCOC(=O)CCCNC(=O)COC(=O)/C=C/c1ccc2c(c1)OCO2 | 1.06 (inactive)
75 | CCSc1nnc(NC(=O)c2ccc(C)cc2)s1 | 5.31 (active)
76 | O=C(/C=C/c1ccc(N2CCOCC2)cc1)c1ccccc1 | 4.09 (active)
77 | O=c1nc(N/N=C/c2ccco2)cn[nH]1 | 1.22 (inactive)
78 | COc1ccc(Nc2ncc(F)c(N3CCOCC3)n2)cc1 | 3.96 (active)

Row | SMILES | fold change
79 | Cc1cccc2c(=O)n3c(nc12)CCCCC3 | 1.11 (inactive)
80 | COc1ccc(NC(=O)c2ccc(C#CC(C)(C)O)cc2)cc1 | 1.35 (inactive)
81 | O=c1c2c(nc3n1CCCCC3)sc1c(O)cccc12 | 4.86 (active)
82 | CC1CCCN(CC(O)COc2ccc3c(c2)OCO3)C1 (stereo not drawn) | 1.2 (inactive)
83 | C=CCn1cc(-c2cccc(C(F)(F)F)c2)cc(C#N)c1=O | 1.06 (inactive)
84 | O=C(N/N=C/c1ccc(OCC2COCCO2)cc1)c1ccc(Br)cc1 (stereo not drawn) | 0.81 (inactive)
85 | CC(C)C(=O)Nc1ccc2oc(=O)ccc2c1 | 1.14 (inactive)
86 | O=C(O)c1ccc(NC(=O)c2cccs2)cc1 | 1.13 (inactive)
87 | O=c1oc2ccccc2cc1-c1cn(-c2ccccc2)c(=S)[nH]1 | 0.83 (inactive)
88 | CC(=O)Nc1ccc(-c2csc(NC(=O)Nc3ccccc3)n2)cc1 | 1.32 (inactive)
89 | COc1ccc(-c2cc(C(=O)NCCCn3ccnc3)no2)cc1 | 1.83 (inactive)
90 | O=C(OCC(=O)c1c[nH]c2ccccc12)c1cccc(O)c1 | 5.31 (active)
91 | CCOC(=O)CSc1nnc(-c2ccc([N+](=O)[O-])cc2)o1 | 1.11 (inactive)
92 | COCCNc1nc2nonc2nc1N1CCCC1c1nccs1 (stereo not drawn) | 1.05 (inactive)
93 | CN(C)CCOCCOc1ccc(Cl)c2ccccc12 | 0.97 (inactive)
94 | Cc1cc(C)nc(N/N=C/c2c(C)oc3ccccc23)n1 | 1.11 (inactive)
95 | COCCNC(=O)C(c1ccc(O)cc1)N(C(=O)CCC(=O)Nc1nccs1)c1ccc(C)cc1 (stereo not drawn) | 0.99 (inactive)
96 | COc1ccc(-c2noc(-c3ccc(C)cc3)n2)cc1 | 5.86 (active)
97 | COc1ccc(NC(=S)N2N=CCC2c2ccccc2)cc1 (stereo not drawn) | 3.93 (active)
98 | CN1CCC(OC(=O)COc2ccc(Cl)cc2Cl)CC1 | 1.16 (inactive)
99 | CC(C)Cc1cc(C(=O)NCCc2ccccc2)no1 | 3.27 (inactive)
100 | CN1CCN(CC(=O)Nc2cccc([N+](=O)[O-])c2)CC1 | 1.37 (inactive)
101 | Cc1nc(-c2ccccc2)sc1C(=O)/C=C/N(C)C | 1.77 (inactive)
102 | COc1cccc(C(=O)Nc2ccc(N3CCCC3)cc2)c1 | 3.3 (active)
103 | O=c1cc(CSc2ccc(Cl)cc2)nc(N2CCOCC2)[nH]1 | 1.5 (inactive)
